Screening results from PubChem BioAssay.
Dicer processing = inhibitors of human Dicer processing of pre-microRNA. Q9UPY3. cat-ELCCA pre-miR-21 Dicer processing, chemiluminescence; hits give high values. z-score at 25 µM. 47,000 compounds, 6% hits; in the data active = z-score above about 3, passing the limit was not always enough;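 note: higher signal means more uncleaved substrate so more Dicer inhibition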
A number is an active result; n = inactive. The entries come from a sample that favours hits as a whole.

SMILES	Dicer processing
O=C(O)c1ccc(Nc2nc(-c3cccnc3)cs2)cc1	6.6
O=C1/C(=C\c2ccc(F)cc2)N=C(c2ccccc2)N1Cc1ccc(F)cc1	n
O=S(=O)(CCSc1nccc(-c2cccs2)n1)c1ccc(Cl)cc1Cl	n
COC(=O)c1sc(=S)sc1C(=O)OC	3.8
Cc1onc(-c2c(F)cccc2Cl)c1C(=O)OCc1sccc1-n1c(C)ccc1C	n
O=C1C2ON(c3ccccc3)C(c3ccccc3O)C2C(=O)N1c1ccc(Br)cc1 (stereo not given)	3.4
Cc1ccc2nc(C)cc(NCCO)c2c1	n
COc1ccc(OC)c(C2C(C(=O)OC3CCCCC3)=C(C)NC3=C2C(=O)CC(C)(C)C3)c1 (stereo not given)	n
CC1CN(c2nc3ccccc3nc2SCC(=O)N2CCOCC2)CC(C)O1 (stereo not given)	n
Cc1nc(C)c(-c2csc(Nc3cccc(O)c3)n2)s1	n
FC(F)(F)c1cccc(CSc2n[nH]c(=S)s2)c1	n
CCOC(=O)c1c(N/N=C/c2cccc(Cl)c2)n[nH]c1C	n
CC(C)OC(=O)Cn1c(=O)oc2ccccc21	4
S=c1[nH]nc(Cc2ccccc2)n1-c1ccccc1	n
Cc1ccc(C(O)c2cccnc2)o1 (stereo not given)	n
CC(C)S(=O)(=O)c1csc(NC(=O)Nc2ccccc2Cl)c1Cl	3.77
O=C(N/N=C/c1ccc(Cl)c(Cl)c1)N/N=C/c1ccc(Cl)c(Cl)c1	n
Cc1cc(C)cc(NC(=O)c2cc3n(n2)C(C(F)(F)F)CC(c2ccco2)N3)c1 (stereo not given)	n
C(=C\c1ccco1)/C1=NN(Cc2ccccc2)CC1	n
O=[N+]([O-])c1cc(Cl)ccc1S(=O)(=O)c1ccccc1	n
Cc1ccc2nc(-c3cc4ccccc4o3)oc(=O)c2c1	n
CCOc1c(N2CCOCC2)c(=O)c1=O	n
COc1cccc(C2C(C(=O)OCC3CCCO3)=C(C)NC3=C2C(=O)CC(C)(C)C3)c1OC (stereo not given)	5.4
O=S(=O)(c1ccccc1)N1CCCC1c1cccs1 (stereo not given)	n
COc1cc(S(=O)(=O)Nc2ccccn2)ccc1Br	n
SMILES	Dicer processing
CC(C)(C)OC(=O)NCCNc1ccc(C(F)(F)F)cc1[N+](=O)[O-]	n
O=C(Nc1ccc(Cl)cc1)N1CCN(c2ccccn2)CC1	n
CC(NC(=O)C(C(=O)NC(C)C1CC2CCC1C2)C12CC3CC(CC(C3)C1)C2)C1CC2CCC1C2 (stereo not given)	n
CCOC(=O)c1sc(-c2ccccc2)nc1OC	n
Cc1nc(C(F)(F)F)ccc1C(=O)N1CCSCC1	n
Cc1ccc(-c2cn3c4ccccc4nc3n2CCCN2CCCCC2)cc1	n
CCc1ccccc1NC(c1ccccn1)c1ccc2cccnc2c1O (stereo not given)	8
COC(=O)c1c(NC(=O)c2sc3ccccc3c2Cl)sc(C)c1C	n
O=C1CCC(C(=O)Nc2ccc(N3CCOCC3)c(Cl)c2)=NN1	n
O=C(CSc1nn2cnnc2s1)N1CCc2ccccc21	3.15
Cc1cc(C)nc(N2N=C(C(C)C)CC2=O)n1	n
O=C(COc1ccc(Cl)cc1)Nc1nccs1	n
CC(=O)Nc1cc(C)ccc1OC(C)(C)C(=O)OC(C)(C)C	n
CC(C)(C)SC(=S)SCC(=O)c1ccc(Cl)cc1	n
COc1ccccc1Nc1nc(C)c([N+](=O)[O-])c(Nc2ccccc2OC)n1	n
Cc1occc1-c1cc(N)n(-c2cccc(Cl)c2Cl)n1	n
CC(C)CNC(=O)Cn1nc(C(F)(F)F)c2c1CCCC2	n
COC(=O)c1ccc(C2c3c(oc4ccccc4c3=O)C(=O)N2c2ccc(C)cn2)cc1 (stereo not given)	n
CCCCSC1=C(C#N)C(=O)NC(CCC)S1 (stereo not given)	5.4
C#CC1(NC(=O)NC(=O)c2ccc(F)c(Cl)c2)CCCCC1	n
Cc1ccnc(NC(c2ccc(C)s2)c2ccc3cccnc3c2O)c1 (stereo not given)	n
O=c1cc(-c2ccccc2)nc2cc(-c3cccs3)[nH]n12	3.13
Cc1cc(C)n(-c2ccc(-n3c(C)ccc3C)cc2)n1	n
Cc1nc(Nc2ncc3c(n2)CC(C)CC3=O)nc2ccccc12 (stereo not given)	n
CC(C)CCSc1nc(N2CCCC2)c2c(c1C#N)CC(C)(C)OC2	3.11
SMILES	Dicer processing
O=C1NC(c2ccccc2)=N/C1=C/c1ccccc1	n
COC(=O)CCc1nc2ccccc2nc1OC	3.5
Cc1ccc2nc3c(cc2c1)c(=O)n(-c1ccccc1)c1c3c(=O)n(C)c(=O)n1C	n
Oc1ccc(Cl)cc1-c1ccnc2cc(-c3ccccc3)nn12	9.3
COc1cccc(C2N(Cc3ccccc3)CCN2Cc2ccccc2)c1O	n
COc1ccc(-c2noc(COc3ccc(C)cc3C)n2)cc1	n
O=C1CCc2cc(C3=CSC4=NCCCN34)ccc2N1	n
Cc1cc(Cl)ccc1NC(c1cccnc1)c1ccc2cccnc2c1O (stereo not given)	11
O=C(COc1ccc(Cl)cc1)Nc1ccc(Cl)cn1	n
CCOC(=O)C(NC(=O)c1cccc(C)c1)(Nc1cccc(C)n1)C(F)(F)F (stereo not given)	n
O=C(CSc1ncn[nH]1)N1CCc2ccccc21	n
CC(C)CNC(=O)N1c2ccccc2Sc2ccccc21	n
CCOC(=O)c1sc(NC(=O)C2CCCO2)c(C(=O)OCC)c1C (stereo not given)	n
CCOC(=O)c1c(Sc2ccccc2)cnn1C(=O)Nc1cccc(Cl)c1	n
Cc1c(NS(=O)(=O)c2cn(C)cn2)c(=O)n(-c2ccccc2)n1C	6
O=C(Nc1nc2ccccc2c(=O)s1)c1ccco1	n
COc1cc(/C=N/N=C/c2ccccc2O)cc(OC)c1OC	7.4
Cn1c(=O)c2cn(C(C)(C)C)cc2n(C)c1=O	n
c1ccc2c(c1)NC(c1c[nH]c3ccccc13)N2	n
COc1ccc(C2C(C(=O)OCC3CCCO3)=C(C)NC3=C2C(=O)CC(C)(C)C3)cc1O (stereo not given)	n
O=C1CSC(=O)N1c1ccc(Cl)cc1	n
O=C(NCc1ccco1)c1cc2n(n1)C(C(F)(F)F)CC(c1ccc(Br)cc1)N2 (stereo not given)	3.5
CCOc1ccc(S(=O)(=O)N2CCCN(S(=O)(=O)c3ccc(OCC)cc3)CC2)cc1	n
O=c1nc(SCc2ccccc2Cl)nc(-c2ccc(Cl)cc2)[nH]1	n
Cc1nc2ccccn2c1-c1csc(Nc2ccccn2)n1	n
SMILES	Dicer processing
COCCOC(=O)C1=C(C)NC2=C(C(=O)CC(c3ccccc3)C2)C1c1cccc(OC)c1OC (stereo not given)	7.2
N/C(CSc1ccc(Cl)cc1)=N\S(=O)(=O)c1ccc(F)cc1F	n
N#Cc1nn(-c2ccccc2)c(=O)n(Cc2ccc(Cl)cc2Cl)c1=O	n
COC(=O)C1=C(C)N=c2s/c(=C/c3ccc4c(c3)OCO4)c(=O)n2C1c1ccccc1 (stereo not given)	n
CN(C)C(=S)SCc1ccc(C(=O)Oc2c(Cl)cccc2Cl)cc1	n
C=C1SC(Nc2cc(Cl)cc(Cl)c2)=NC1(CC)CC	n
COc1ccc(-c2nnc(SCc3ccc(F)cc3)o2)c(OC)c1	n
FC(F)(F)c1ccc(CSc2ncc(C(F)(F)F)cc2C(F)(F)F)cc1	n
CCCOc1ccc(C2C(C(=O)OC)=C(C)NC3=C2C(=O)CC(c2ccc(OC)cc2)C3)cc1 (stereo not given)	n
